Measurements from PubChem BioAssay (Tox21).
Inconclusive results are not listed. Activity calls are given as the source filed them. Unless noted, calls follow the shape of the dose curve; as a rule, active = well fitted curve in the direction sought with a large enough effect in the repeat runs; inconclusive = weak or mixed curves; inactive = no such curve, though single readings can be large; an effect the other way counts as inactive or inconclusive.

What was measured:
[1] = target: Thyrotropin receptor (Homo sapiens) (UniProt P16473); experiment: qHTS assay to identify small molecule agonists of the thyroid stimulating hormone receptor (TSHR) signaling pathway (AID 1224843; calls by dose curve; also: nearly all actives have a fitted effect of over 45% in size)
Outline: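 Using 15 concentrations per compound in triplicate, cAMP production was monitored in TSHR-HEK293 cells after 30 min compound incubation at RT; HTRF reagents followed, with fluorescence intensity recorded after 1 h.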

[2] = qHTS assay to identify small molecule agonists of the hypoxia (HIF-1) signaling pathway - cell viability counter screen (AID 1224844; calls by dose curve; also: nearly all actives have a fitted effect of over 50% in size)
Outline: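 Same wells as the HIF-1 reporter screen; ME-180 cells carrying HRE-bla, 17 hr treatment at 37C; CellTiter-Glo luminescence read after 30 min at room temperature.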

[3] = qHTS assay to identify small molecule agonists of the hypoxia (HIF-1) signaling pathway (AID 1224846; active = well fitted activation curve with a large enough effect in the signal ratio in the repeat runs, not every such curve was filed as active; the % refers to the signal ratio)
Outline: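 In ME-180 cells bearing an HRE-bla construct, 17 h treatment with DMSO-dissolved compounds at 37C was followed by CCF4-AM loading to quantify reporter induction.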

[4] = qHTS assay to identify small molecule agonists of H2AX - cell viability counter screen (AID 1224847; calls by dose curve; also: top concentration of the series differs between compounds; nearly all actives have a fitted effect of over 30% in size)
Outline: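 Cells plated first: CHO-K1, 1000 per well in 10% FBS medium, incubated overnight at 37C. Then 15-point compound titration added (final DMSO 0.76%) for 3 hr. Finally CellTiter-Glo added and luminescence read.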

[5] = qHTS RealTime-Glo MT Cell Viability Assay in HEK293 cells - 32 hour (AID 1224868); also: top concentration of the series differs between compounds; nearly all actives have a fitted effect of over 50% in size
Outline: (§1)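 Assay medium contained NanoLuc luciferase plus cell-permeant prosubstrate, added with HEK293 cells at 600 cells/well. After 5 h at 37 C/5% CO2 compounds were added; plates stayed at 37 C for 40 h with serial luminescence reads.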

[6] = A CellTox Green Cytotoxicity Assay to monitor cytotoxicity in HEK293 cells - 0 hour (AID 1224869); also: nearly all actives have a fitted effect of over 50% in size
Outline: (§2)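 Homogeneous no-lysis format: HEK293 cell suspension mixed with CellTox Green reagent, seeded, incubated 5 h at 37 C/5% CO2, then dosed by pintool with compound in DMSO.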

[7] = qHTS RealTime-Glo MT Cell Viability Assay in HepG2 cells - 40 hour (AID 1224870); also: nearly all actives have a fitted effect of over 50% in size
Outline: (§3)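 HepG2 cells mixed with RealTime-Glo MT reagents (NanoLuc plus cell-permeant prosubstrate) were seeded at 600 cells/well, incubated 5 h at 37 C/5% CO2, then pinned with compounds in DMSO; nonlytic luminescence tracked viability during 40 h treatment.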

[8] = A CellTox Green Cytotoxicity Assay to monitor cytotoxicity in HEK293 cells - 40 hour (AID 1224871); also: nearly all actives have a fitted effect of over 45% in size
Outline: as §2

[9] = qHTS RealTime-Glo MT Cell Viability Assay in HEK293 cells - 16 hour (AID 1224872)
Outline: as §1

[10] = qHTS RealTime-Glo MT Cell Viability Assay in HepG2 cells - 8 hour (AID 1224873); also: nearly all actives have a fitted effect of over 55% in size
Outline: as §3

[11] = qHTS RealTime-Glo MT Cell Viability Assay in HEK293 cells - 40 hour (AID 1224874); conditions: RealTime-Glo luminescence; max response: active compounds read low; also: nearly all actives have a fitted effect of over 50% in size
Outline: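 Measured as luminescence from the same continuously cultured HEK293 wells at successive time points (0, 8, 16, 24, 32, 40 h) after compound addition. Reagent present from seeding; dosing at 5 h; incubation 37 C.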

[12] = A CellTox Green Cytotoxicity Assay to monitor cytotoxicity in HEK293 cells - 24 hour (AID 1224875); also: nearly all actives have a fitted effect of over 45% in size
Outline: as §2

[13] = A CellTox Green Cytotoxicity Assay to monitor cytotoxicity in HepG2 cells - 16 hour (AID 1224876); also: nearly all actives have a fitted effect of over 45% in size
Outline: (§4)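 Fluorescent DNA-binding dye, 600 HepG2 cells/well, 5 h preincubation then compound in DMSO; same plates read at 0–40 h, 37 C.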

[14] = qHTS RealTime-Glo MT Cell Viability Assay in HepG2 cells - 32 hour (AID 1224877); also: nearly all actives have a fitted effect of over 55% in size
Outline: (§5)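 qHTS, HepG2, 600 cells/well, RealTime-Glo (NanoLuc + prosubstrate) added with cells; 5 h preincubation; DMSO compound addition; 37 C; luminescence at 0/8/16/24/32/40 h.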

[15] = A CellTox Green Cytotoxicity Assay to monitor cytotoxicity in HepG2 cells - 24 hour (AID 1224878); also: nearly all actives have a fitted effect of over 45% in size
Outline: as §4

[16] = A CellTox Green Cytotoxicity Assay to monitor cytotoxicity in HepG2 cells - 40 hour (AID 1224879); also: nearly all actives have a fitted effect of over 40% in size
Outline: as §4

[17] = qHTS assay to identify small molecule antagonists of the estrogen related receptor (ERR) signaling pathway from Tox21 library (AID 1224848); also: nearly all actives have a fitted effect of over 50% in size
Outline: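 Tox21 10K compounds in DMSO tested for ERR pathway antagonism in NTP's ERR cell line; 18 h, 37 C exposure; ONE-Glo luminescence.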

[18] = qHTS assay to identify small molecule agonists of the estrogen related receptor (ERR) signaling pathway from Tox21 library (AID 1224849; calls by dose curve; also: nearly all actives have a fitted effect of over 15% in size); conditions: ERR reporter cell line, ONE-Glo luciferase, 18 h; at 92.4 µM (top of the series) unless noted
Outline: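 Reporter cells (ERR, NTP source) treated with Tox21 10K compounds 18 h, 37 C. Readout: ONE-Glo luminescence, 30 min RT.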

[19] = qHTS assay to identify small molecule agonists of H2AX (AID 1224845; active = well fitted activation curve with a large enough effect in the signal ratio in the repeat runs, not every such curve was filed as active; the % refers to the signal ratio)
Outline: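 Wild-type CHO-K1 cells plated overnight, then exposed 3 hr at 37C to compounds at 15 concentrations (0.76% DMSO). Lysed, then HTRF anti-pH2AX(S139)-cryptate/anti-H2AX-d2 detection after 24 hr at room temperature; emissions 665 and 620 nm.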

[20] = qHTS RealTime-Glo MT Cell Viability Assay in HepG2 cells - 24 hour (AID 1224867); also: nearly all actives have a fitted effect of over 50% in size
Outline: as §5
% is scaled to controls: 0 for no effect and ±100 for the full control effect.

Thyrotropin receptor (Homo sapiens), sequence (P16473 whole entry, looked up): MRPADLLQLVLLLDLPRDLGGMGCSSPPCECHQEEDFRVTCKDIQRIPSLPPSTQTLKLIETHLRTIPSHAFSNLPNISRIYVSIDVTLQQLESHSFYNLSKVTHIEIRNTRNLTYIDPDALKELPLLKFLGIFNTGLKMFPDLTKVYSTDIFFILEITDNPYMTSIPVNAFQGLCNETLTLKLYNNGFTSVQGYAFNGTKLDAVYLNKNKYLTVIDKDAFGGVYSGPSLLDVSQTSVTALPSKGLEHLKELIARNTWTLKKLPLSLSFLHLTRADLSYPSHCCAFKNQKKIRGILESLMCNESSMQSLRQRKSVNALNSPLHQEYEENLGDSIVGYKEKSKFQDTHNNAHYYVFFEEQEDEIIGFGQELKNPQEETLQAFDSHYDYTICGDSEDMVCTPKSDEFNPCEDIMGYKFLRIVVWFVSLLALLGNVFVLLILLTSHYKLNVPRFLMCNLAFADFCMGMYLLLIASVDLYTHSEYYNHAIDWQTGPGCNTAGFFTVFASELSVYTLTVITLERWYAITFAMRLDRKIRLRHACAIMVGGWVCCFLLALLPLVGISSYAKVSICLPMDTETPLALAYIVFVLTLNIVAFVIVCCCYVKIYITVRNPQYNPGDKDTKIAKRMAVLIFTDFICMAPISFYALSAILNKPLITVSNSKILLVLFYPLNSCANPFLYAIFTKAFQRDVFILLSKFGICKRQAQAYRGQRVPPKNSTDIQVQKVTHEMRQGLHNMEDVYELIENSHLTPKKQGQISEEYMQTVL

CCCCC(CC)COCCC#N (configuration not stated)
inactive: Potency [1] | Potency [2] | outcome [3] | Potency [4] | Potency [5] | Potency [6] | Potency [7] | Potency [8] | Potency [9] | outcome [10] | max response [11] 12.6% | Potency [12] | Potency [13] | Potency [14] | Potency [15] | Potency [16]

CC(=O)c1ccc(Cl)c(Cl)c1Cl
inactive: Potency [1] | Potency [2] | outcome [3] | Potency [4] | Potency [5] | Potency [6] | Potency [7] | Potency [9] | outcome [10] | max response [11] -19.2% | Potency [13] | Potency [14] | Potency [15] | Potency [16]

C/C(=C(\CCO)SS/C(CCO)=C(\C)N(C=O)Cc1cnc(C)nc1N)N(C=O)Cc1cnc(C)nc1N
inactive: Potency [1] | Potency [2] | outcome [3] | Potency [17] | activity change, positive = activation [18] 3.66% [at 42.5 µM] | Potency [5] | Potency [6] | Potency [7] | Potency [8] | Potency [9] | outcome [10] | max response [11] 7.21% | Potency [12] | Potency [13] | Potency [14] | Potency [16]

C=CC(O)CCCCC (configuration not stated)
inactive: Potency [1] | Potency [19] | outcome [3] | activity change, positive = activation [18] 1.36% | outcome [20] | Potency [5] | Potency [6] | Potency [7] | Potency [8] | Potency [9] | outcome [10] | max response [11] 0.0439% | Potency [12] | Potency [13] | Potency [14] | Potency [15] | Potency [16]

CC1(COc2ccc(CC3SC(=O)NC3=O)cc2)CCCCC1 (configuration not stated)
inactive: Potency [1] | Potency [19] | outcome [3] | Potency [4] | Potency [17] | activity change, positive = activation [18] 7.77% [at 42.5 µM] | outcome [20] | Potency [5] | Potency [6] | Potency [7] | Potency [8] | Potency [9] | outcome [10] | max response [11] 1.6% | Potency [13] | Potency [14] | Potency [15]

CCCCOC(=O)C(C)Oc1ccc(Oc2ccc(C(F)(F)F)cn2)cc1 (configuration not stated)
inactive: Potency [2] | Potency [19] | outcome [3] | Potency [4] | outcome [20] | Potency [5] | Potency [6] | Potency [8] | outcome [10] | max response [11] -1.23% | Potency [12] | Potency [13] | Potency [14] | Potency [15] | Potency [16]

CCC(=O)O[C@@H]1C[C@H]2CC[C@]1(C)C2(C)C
inactive: Potency [2] | Potency [19] | outcome [3] | Potency [4] | Potency [17] | activity change, positive = activation [18] 0.21% | outcome [20] | Potency [5] | Potency [7] | Potency [9] | outcome [10] | max response [11] -11.1% | Potency [12] | Potency [13] | Potency [14] | Potency [15] | Potency [16]

C[C@@H](O)[C@H]1C(=O)N2C(C(=O)O)=C(S[C@@H]3CN[C@H](CNS(N)(=O)=O)C3)[C@H](C)[C@H]12
inactive: Potency [1] | outcome [3] | Potency [4] | outcome [20] | Potency [5] | Potency [6] | Potency [7] | Potency [9] | outcome [10] | max response [11] 2.56% | Potency [12] | Potency [13] | Potency [14] | Potency [15] | Potency [16]
